Nine molecules from PubChem BioAssay (NCI) can be followed below.

This is part of a sample that, as a whole, favours compounds with a hit. Of some 79,000 tested, about 15% had one in any assay. A number with no mark means an inactive call. Calls of active or inactive are those of the source. Rule as the data show it: active = growth inhibition above about 70%; inactive = the rest.

Test [1] is described as follows: NCI Yeast Anticancer Drug Screen. Data for the rad50 strain (AID 155).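 Also: 0% = growth of vehicle-only cultures of the same strain.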 Particulars: S. cerevisiae rad50 strain growth inhibition, hits give high values. The gist of the method:
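Readout: growth inhibition relative to vehicle-treated cultures. Compound exposure was carried out in a genetically defined yeast strain deficient in DNA damage repair.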

Test [2] can be described thus: NCI Yeast Anticancer Drug Screen. Data for the mec2-1 strain (AID 157). Particulars: S. cerevisiae mec2-1 strain, hits give high values. The gist of the method: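 Test agents were screened against the mec2-1 yeast strain, with defined DNA repair or cell cycle alteration. Growth was scored as inhibition against vehicle-only controls.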
A short description of test [3]: NCI Yeast Anticancer Drug Screen. Data for the sgs1 mgt1 strain (AID 161).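 Also: 0% = growth of cultures given vehicle only.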 Particulars: S. cerevisiae sgs1 mgt1 strain, hits give high values. The gist of the method: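 Mutant yeast exposed to compound; growth scored against vehicle-only wells.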
Test [4] can be described thus: NCI Yeast Anticancer Drug Screen. Data for the cln2 rad14 strain (AID 165).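 Also: 0% = growth equal to vehicle treated cultures.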 To be noted: S. cerevisiae cln2 rad14 strain, hits give high values. Put shortly: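 Growth of compound-exposed yeast (cln2 rad14 genotype) measured and expressed as inhibition relative to vehicle.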
The nature of test [5]: NCI Yeast Anticancer Drug Screen. Data for the bub3 strain (AID 167). To be noted: S. cerevisiae bub3 mutant strain, hits give high values. Put shortly:
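Readout: yeast growth inhibition, expressed relative to vehicle-only wells. The test organism is a mutant strain from a panel with lesions in DNA repair or checkpoint genes.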

The nature of test [6]: NCI Yeast Anticancer Drug Screen. Data for the mlh1 rad18 strain (AID 175). To be noted: S. cerevisiae mlh1 rad18 strain growth inhibition, hits give high values. The gist of the method:
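In this whole-cell yeast screen, a strain with altered DNA damage repair is challenged with compound, and its growth is measured against matched vehicle-treated controls.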

[7] abbreviates: at 5.0 µM (retest, dose inferred, filed as 0.5).
Where [8] appears, read: at 50.0 µM (retest, dose inferred, filed as 5.0).

In the case of `C=C1CCC[C@@]2(C)CC[C@@H](/C(C)=C\C=C\C(C)(C)O)C[C@H]12`, the growth inhibition was 0% in test [1] (setting [7]); 29% in test [1] (setting [8]); 83.1% (active) in test [1] (at 50.0 µM); -1% in test [2] (setting [7]); 32% in test [2] (setting [8]); 92.8% (active) in test [2] (at 50.0 µM). In addition, the growth inhibition is 2% in test [3] (setting [7]); 56% in test [3] (setting [8]); 92.5% (active) in test [3] (at 50.0 µM); -5% in test [4] (setting [7]); 0% in test [4] (setting [8]); 91.8% (active) in test [4] (at 50.0 µM). Besides, the growth inhibition is 2% in test [5] (setting [7]); 28% in test [5] (setting [8]); 91.7% (active) in test [5] (at 50.0 µM); -2% in test [6] (setting [7]); 53% in test [6] (setting [8]); 88.8% (active) in test [6] (at 50.0 µM).
Consider `O=S(=O)(c1cc(Br)ccc1O)c1cc(Br)ccc1O`, for which the growth inhibition is 94% (active) in test [1] (setting [7]); 99% (active) in test [1] (setting [8]); 99.8% (active) in test [1] (at 50.0 µM); 99% (active) in test [2] (setting [7]); 100% (active) in test [2] (setting [8]); 99.8% (active) in test [2] (at 50.0 µM). For the same molecule, the growth inhibition in test [3] (setting [7]) is 89% (active); in test [3] (setting [8]), 99% (active); in test [3] (at 50.0 µM), 99.8% (active); in test [4] (setting [7]) it was 99% (active); in test [4] (setting [8]), 100% (active); in test [4] (at 50.0 µM), 99.5% (active). Also, the growth inhibition in test [5] (setting [7]) is 99% (active); in test [5] (setting [8]) it was 100% (active); in test [5] (at 50.0 µM), 99.7% (active); in test [6] (setting [7]), 98% (active); in test [6] (setting [8]), 99% (active); in test [6] (at 50.0 µM) it was 99.5% (active).
On to `COc1ccc(CC2c3cc4c(cc3CCN2C)OCO4)c(C=O)c1OC` (configuration not stated), for which the growth inhibition in test [1] (setting [7]) is -2%; in test [1] (setting [8]) it was -4%; in test [1] (at 50.0 µM), 82% (active); in test [2] (setting [7]), -1%; in test [2] (setting [8]), -1%; in test [2] (at 50.0 µM), 86.7% (active). Moreover, the growth inhibition is -1% in test [3] (setting [7]); -3% in test [3] (setting [8]); 83.3% (active) in test [3] (at 50.0 µM); -4% in test [4] (setting [7]); -11% in test [4] (setting [8]); 84.7% (active) in test [4] (at 50.0 µM). In addition, the growth inhibition was -2% in test [5] (setting [7]); 1% in test [5] (setting [8]); 57.3% in test [5] (at 50.0 µM); -2% in test [6] (setting [7]); -4% in test [6] (setting [8]); -38.8% in test [6] (at 50.0 µM).
Take `NN(c1ccccc1)c1cccc2ccccc12`: the growth inhibition in test [1] (setting [7]) is 2%; in test [1] (setting [8]), 96% (active); in test [1] (at 50.0 µM), -16.4%; in test [2] (setting [7]), -1%; in test [2] (setting [8]) it was 97% (active); in test [2] (at 50.0 µM), 3.7%. The growth inhibition in test [3] (setting [7]) is 1%; in test [3] (setting [8]), 97% (active); in test [3] (at 50.0 µM) it was 39.1%; in test [4] (setting [7]), -4%; in test [4] (setting [8]), 95% (active); in test [4] (at 50.0 µM) it was -23.8%. Moreover, the growth inhibition in test [5] (setting [7]) was -1%; in test [5] (setting [8]), 96% (active); in test [5] (at 50.0 µM) it was 75.9% (active); in test [6] (setting [7]) it was 1%; in test [6] (setting [8]), 96% (active); in test [6] (at 50.0 µM) it was 25.1%.
For `NC(=O)C1(Br)C=[N+](Cc2ccccc2)CCC1` (configuration not stated), the growth inhibition is 0% in test [1] (setting [7]); -2% in test [1] (setting [8]); 29.2% in test [1] (at 50.0 µM); 3% in test [2] (setting [7]); -3% in test [2] (setting [8]); 11.9% in test [2] (at 50.0 µM). Further, the growth inhibition in test [3] (setting [7]) was -3%; in test [3] (setting [8]), -4%; in test [3] (at 50.0 µM) it was 11.8%; in test [4] (setting [7]), -2%; in test [4] (setting [8]), -3%; in test [4] (at 50.0 µM) it was 13.9%. In addition, the growth inhibition in test [5] (setting [7]) was -2%; in test [5] (setting [8]), -6%; in test [5] (at 50.0 µM) it was -3.4%; in test [6] (setting [7]), 2%; in test [6] (setting [8]), 1%; in test [6] (at 50.0 µM) it was 24.4%.
As for `CCCCCC/C=C\CCCCCCCCCc1c(O)c(OC)cc(O)c1CN(C)C`, the growth inhibition in test [1] (setting [7]) was 5%; in test [1] (setting [8]) it was 94% (active); in test [1] (at 50.0 µM) it was 80.7% (active); in test [2] (setting [7]), -17%; in test [2] (setting [8]), 94% (active); in test [2] (at 50.0 µM), 88.3% (active). Also, the growth inhibition was 15% in test [3] (setting [7]); 96% (active) in test [3] (setting [8]); 87.1% (active) in test [3] (at 50.0 µM); 13% in test [4] (setting [7]); 30% in test [4] (setting [8]); 86.2% (active) in test [4] (at 50.0 µM). Further, the growth inhibition in test [5] (setting [7]) was 5%; in test [5] (setting [8]), 96% (active); in test [5] (at 50.0 µM), 80.8% (active); in test [6] (setting [7]) it was 2%; in test [6] (setting [8]), 94% (active); in test [6] (at 50.0 µM), 79.6% (active).
Regarding `CCCC1=C(c2ccccc2)C(O)(c2ccccc2)C(CCC)C1=O` (configuration not stated), the growth inhibition in test [1] (setting [7]) was 0%; in test [1] (setting [8]), 46%; in test [1] (at 50.0 µM), 97.8% (active); in test [2] (setting [7]), 4%; in test [2] (setting [8]), 47%; in test [2] (at 50.0 µM), 96.4% (active). Besides, the growth inhibition in test [3] (setting [7]) was 0%; in test [3] (setting [8]), 37%; in test [3] (at 50.0 µM), 96.2% (active); in test [4] (setting [7]), -9%; in test [4] (setting [8]), 19%; in test [4] (at 50.0 µM), 95.3% (active). For the same molecule, the growth inhibition in test [5] (setting [7]) was -3%; in test [5] (setting [8]), 69%; in test [5] (at 50.0 µM), 93.3% (active); in test [6] (setting [7]) it was 4%; in test [6] (setting [8]), 47%; in test [6] (at 50.0 µM), 95.8% (active).
With `CC(C)Cn1cnc2c(SCc3ccccc3[N+](=O)[O-])nc(N)nc21`, the growth inhibition is 2% in test [1] (setting [7]); -4% in test [1] (setting [8]); 90% (active) in test [1] (at 50.0 µM); -4% in test [2] (setting [7]); -2% in test [2] (setting [8]); 96% (active) in test [2] (at 50.0 µM). In addition, the growth inhibition in test [3] (setting [7]) was 0%; in test [3] (setting [8]), -2%; in test [3] (at 50.0 µM), 56%; in test [4] (setting [7]), -22%; in test [4] (setting [8]) it was -3%; in test [4] (at 50.0 µM) it was 82.2% (active). The growth inhibition was -1% in test [5] (setting [7]); -4% in test [5] (setting [8]); 96.8% (active) in test [5] (at 50.0 µM); 1% in test [6] (setting [7]); 2% in test [6] (setting [8]); 84.8% (active) in test [6] (at 50.0 µM).
In the case of `NC(=Nc1ccccc1)SCc1ccc([N+](=O)[O-])cc1`, the growth inhibition in test [1] (setting [7]) was 47%; in test [1] (setting [8]), 67%; in test [1] (at 50.0 µM), 30.2%; in test [2] (setting [7]) it was 51%; in test [2] (setting [8]), 78% (active); in test [2] (at 50.0 µM), 43%. In addition, the growth inhibition in test [3] (setting [7]) was 13%; in test [3] (setting [8]), 71% (active); in test [3] (at 50.0 µM), 57.2%; in test [4] (setting [7]) it was 52%; in test [4] (setting [8]), 76% (active); in test [4] (at 50.0 µM), 16.8%. Besides, the growth inhibition was 29% in test [5] (setting [7]); 76% (active) in test [5] (setting [8]); 70.5% (active) in test [5] (at 50.0 µM); 43% in test [6] (setting [7]); 70% (active) in test [6] (setting [8]); 19.4% in test [6] (at 50.0 µM).
